Laboratory results published in PubChem BioAssay.
For some of these results: Measured potencies and affinities stand elsewhere. Calls of active or inactive are those of the source.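 Rule for the calls, unless noted: active = primary screen hit whose calcium fluorescence ratio, in both repeats, exceeds the weak agonist control mean by 3 SD; inactive = the rest.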

Assays:
[1] = tested on: TRPC4 beta (transient receptor potential cation channel C4), mouse; assay: TRPC4 cation channel opening, retest – cell-based, Fluo4 calcium, HEK293 TRPC4beta/mu-opioid, duplicates, 10 µM, confirmation (AID 2426;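 active = fluorescence ratio normalized to control raised more than 50% in primary screen plus both repeat runs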); conditions: Fluo4 calcium fluorescence, at 10 µM; hits give high values
[2] = tested on: transient receptor potential cation channel C4 beta (TRPC4), mouse; assay: TRPC4 cation channel opening, second retest – cell-based, second round, Fluo4, HEK293 TRPC4beta/mu-opioid, 1 µM, confirmation (AID 2461;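 active = primary screen active and over 50% activation in each of two duplicate runs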); conditions: Fluo4 calcium fluorescence, at 1 µM; hits give high values
[3] = tested on: TRPC4 (transient receptor potential cation channel C4 beta), mouse; assay: potentiation of DAMGO EC20 TRPC4 response – cell-based, second round, Fluo-4, HEK293 TRPC4beta/mu-opioid, 1 µM, confirmation (AID 2554;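 active = primary screen hit whose fluorescence ratio, in both repeats, exceeds the weak agonist control mean by 3 SD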); conditions: DAMGO EC20, Fluo-4 calcium flux, at 1 µM; hits give high values
[4] = tested on: TRPC4 beta (transient receptor potential cation channel C4), mouse; assay: potentiation of DAMGO EC20 TRPC4 response – cell-based, Fluo-4, HEK293 TRPC4beta/mu-opioid, confirmation (AID 2555); conditions: DAMGO EC20, Fluo-4 calcium flux, at 10 µM; hits give high values
[5] = target: Short transient receptor potential channel 4 (Mus musculus) (UniProt Q9QUQ5); assay: blockers of DAMGO-evoked TRPC4 calcium flux – cell-based, Fluo4, HEK293 TRPC4beta/mu-opioid, confirmation (AID 2636;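 active = calcium signal cut by more than 3 SD below the full-agonist control yet still positive, in both repeats and the earlier primary screen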); conditions: at 10 µM; hits give high values
Chain of Short transient receptor potential channel 4 (Mus musculus) (Q9QUQ5 whole entry, looked up): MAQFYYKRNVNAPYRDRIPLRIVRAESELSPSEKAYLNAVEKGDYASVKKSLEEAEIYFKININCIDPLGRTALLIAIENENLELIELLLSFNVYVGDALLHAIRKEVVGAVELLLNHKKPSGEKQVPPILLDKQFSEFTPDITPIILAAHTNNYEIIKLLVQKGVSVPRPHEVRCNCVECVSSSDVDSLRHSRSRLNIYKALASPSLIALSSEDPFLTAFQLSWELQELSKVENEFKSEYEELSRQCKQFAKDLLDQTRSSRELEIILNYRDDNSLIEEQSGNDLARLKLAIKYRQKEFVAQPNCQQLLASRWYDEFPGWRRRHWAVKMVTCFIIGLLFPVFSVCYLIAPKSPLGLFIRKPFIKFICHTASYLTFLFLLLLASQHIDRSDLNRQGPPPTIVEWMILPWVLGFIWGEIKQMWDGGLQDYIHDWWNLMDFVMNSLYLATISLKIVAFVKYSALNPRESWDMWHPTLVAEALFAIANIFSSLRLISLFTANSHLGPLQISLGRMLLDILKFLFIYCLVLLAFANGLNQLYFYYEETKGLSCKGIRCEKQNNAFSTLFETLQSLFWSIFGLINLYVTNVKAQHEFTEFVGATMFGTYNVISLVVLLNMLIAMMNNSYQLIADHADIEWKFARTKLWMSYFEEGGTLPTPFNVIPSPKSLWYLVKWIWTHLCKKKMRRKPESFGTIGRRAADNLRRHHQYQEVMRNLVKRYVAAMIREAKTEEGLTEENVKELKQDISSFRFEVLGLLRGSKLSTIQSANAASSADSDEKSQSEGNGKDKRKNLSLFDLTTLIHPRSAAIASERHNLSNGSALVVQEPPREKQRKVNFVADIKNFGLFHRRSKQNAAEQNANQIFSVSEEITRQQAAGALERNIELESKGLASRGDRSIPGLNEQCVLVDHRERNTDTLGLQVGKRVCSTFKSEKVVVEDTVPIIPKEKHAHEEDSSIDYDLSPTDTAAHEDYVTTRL

[6] = target: Short transient receptor potential channel 4 (Mus musculus) (UniProt Q9QUQ5); assay: blockers of DAMGO-evoked TRPC4 calcium flux – cell-based, second round, Fluo4, HEK293 TRPC4beta/mu-opioid, 1 µM, confirmation (AID 2637;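 active = calcium signal ratio cut to more than 3 SD under the fully stimulated control mean yet still positive, in both repeats and the primary screen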); conditions: at 1 µM; hits give high values
[7] = target: Short transient receptor potential channel 4 (Mus musculus) (UniProt Q9QUQ5); assay: calcium entry via TRPC4 opening agents – cell-based, HEK293 TRPC4/mu-opioid, Fluo-4 calcium, dose response (AID 434937;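 active = primary screen activator hit with a dose response curve and TRPC4 channel activation at any tested dose; inactive = no activation, no dose response, or not a primary hit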)
[8] = target: Short transient receptor potential channel 4 (Mus musculus) (UniProt Q9QUQ5); assay: potentiation of DAMGO-evoked TRPC4 calcium signal – cell-based, HEK293 TRPC4/mu-opioid, Fluo-4 calcium, EC20 DAMGO, dose response (AID 434941;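 active = earlier screen potentiator hit that boosts the TRPC4 ion channel at some dose, with a dose response; inactive = no potentiation, no dose response, or not a prior hit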;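 note: calcium entry triggered by an EC20 dose of DAMGO at the co-expressed mu-opioid receptor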)
[9] = target: Short transient receptor potential channel 4 (Mus musculus) (UniProt Q9QUQ5); assay: block of DAMGO-driven TRPC4 calcium entry – cell-based, HEK293 TRPC4/mu-opioid, Fluo-4 calcium, dose response (AID 434942;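 active = primary screen inhibitor hit that blocks the TRPC4 channel at some tested dose, yielding a dose curve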)
[10] = target: Short transient receptor potential channel 6 (Mus musculus) (UniProt Q61143); assay: TRPC6 blockade by TRPC4 inhibitor hits – cell-based, HEK293, membrane potential dye, duplicate, selectivity assay for TRPC4 inhibitor project, confirmation (AID 434948;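 active = active in primary screen and both duplicates, each dropping signal beyond three positive-control SD with fluorescence still positive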); conditions: HEK293 TRPC6, membrane potential dye fluorescence, at 10 µM, stimulated with maximal-effect acetylcholine; hits give high values
Chain of Short transient receptor potential channel 6 (Mus musculus) (Q61143 whole entry, looked up): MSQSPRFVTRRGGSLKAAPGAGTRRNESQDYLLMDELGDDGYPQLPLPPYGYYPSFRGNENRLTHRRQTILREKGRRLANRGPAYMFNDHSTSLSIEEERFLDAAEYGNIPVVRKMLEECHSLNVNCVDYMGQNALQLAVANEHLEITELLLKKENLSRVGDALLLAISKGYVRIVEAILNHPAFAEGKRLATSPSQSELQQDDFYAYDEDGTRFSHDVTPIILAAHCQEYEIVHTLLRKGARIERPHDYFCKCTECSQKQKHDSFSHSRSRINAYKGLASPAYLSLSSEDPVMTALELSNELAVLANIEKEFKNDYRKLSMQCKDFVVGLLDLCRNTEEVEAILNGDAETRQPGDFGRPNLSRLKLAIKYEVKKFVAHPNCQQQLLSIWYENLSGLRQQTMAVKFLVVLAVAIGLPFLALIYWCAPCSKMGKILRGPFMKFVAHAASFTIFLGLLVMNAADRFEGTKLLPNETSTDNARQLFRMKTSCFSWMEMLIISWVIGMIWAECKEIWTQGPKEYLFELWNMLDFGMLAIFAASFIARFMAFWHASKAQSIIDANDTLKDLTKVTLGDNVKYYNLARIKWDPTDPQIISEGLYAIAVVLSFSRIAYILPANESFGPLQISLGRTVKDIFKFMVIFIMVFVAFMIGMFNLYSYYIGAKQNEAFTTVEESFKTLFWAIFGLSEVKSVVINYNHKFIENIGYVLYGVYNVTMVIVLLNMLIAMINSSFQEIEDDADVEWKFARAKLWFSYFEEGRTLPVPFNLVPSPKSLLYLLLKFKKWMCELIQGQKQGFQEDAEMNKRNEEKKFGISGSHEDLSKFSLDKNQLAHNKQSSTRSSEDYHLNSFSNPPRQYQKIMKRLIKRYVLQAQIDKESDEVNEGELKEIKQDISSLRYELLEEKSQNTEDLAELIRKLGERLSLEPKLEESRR

[11] = target: Short transient receptor potential channel 6 (Mus musculus) (UniProt Q61143); assay: TRPC6 opening by TRPC4 activator hits – cell-based, HEK293, membrane potential dye, duplicate, selectivity assay for TRPC4 activator project, confirmation (AID 434950;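 active = membrane potential signal rise above negative control mean plus 3 SD in both duplicates, also active in the earlier TRPC4 screen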;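 for activation: 0% = buffer only wells and 100% = acetylcholine maximal-effect wells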); conditions: HEK293 TRPC6, membrane potential fluorescence, at 10 µM; activation: hits give high values; outcome: activation
[12] = target: Short transient receptor potential channel 6 (Mus musculus) (UniProt Q61143); assay: positive modulators of mouse TRPC6 channel – HEK293 cells, membrane potential dye, duplicate, selectivity assay for TRPC4 potentiator project, confirmation (AID 434952;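 active = compound raising the membrane signal above positive-control mean plus 3 SD in both repeats, and a primary screen hit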); conditions: HEK293 TRPC6, membrane potential dye fluorescence, at 10 µM, maximal acetylcholine added after compound; hits give high values
[13] = target: Short transient receptor potential channel 4 (Mus musculus) (UniProt Q9QUQ5); assay: calcium flux activators in TRPC4/5HT1a cells, counter-screen for TRPC4 activator project, cell-based, second counter screen, HEK293 TRPC4/5HT1a, Fluo-4 (AID 434977;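 active = calcium signal rise above buffer-control mean plus 5 SD in both duplicates, and also a hit in the primary screen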); conditions: Fluo-4 calcium flux, at 10 µM; hits give high values
[14] = serotonin-gated TRPC4 signal block – cell-based, second counter screen, HEK293 TRPC4/5HT1a, Fluo-4, counter-screen for TRPC4 inhibitor project, confirmation (AID 434978;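 active = primary screen active whose calcium signal fell more than 3 SD beyond the full-serotonin control mean in both duplicate plates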;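 note: serotonin given first at submaximal then at maximal dose after compound preincubation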); conditions: Fluo-4 calcium flux, at 10 µM, serotonin added to trigger calcium flux; hits give high values
[15] = tested on: TRPC4 (mouse), co-expressed with 5HT1a in HEK293; assay: enhancement of serotonin-evoked TRPC4 response – cell-based, second counter screen, HEK293 TRPC4/5HT1a, Fluo-4, counter-screen for TRPC4 potentiator project, confirmation (AID 434979;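 active = signal rise over 3 SD above mean of control wells given weak agonist, in both repeats and first screen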); conditions: Fluo-4 calcium flux, at 10 µM, serotonin added at its EC20 dose; hits give high values
[16] = nonspecific calcium rise without TRPC4 – cell-based, HEK293 mu-opioid receptor line, counter-screen for TRPC4 activator project, confirmation (AID 449723;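 active = hit in primary screen, with calcium signal over 5 SD above buffer well mean in both duplicates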;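 note: counter screen cells carry the mu-opioid receptor alone and lack TRPC4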); conditions: HEK293 mu-opioid cells, Fluo-4 calcium fluorescence, at 10 µM; hits give high values
[17] = nonspecific potentiation of DAMGO calcium response – cell-based, HEK293 mu-opioid receptor line, counter-screen for TRPC4 allosteric potentiator project, confirmation (AID 449724;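 active = calcium signal rise more than 3 SD above the low-dose agonist control mean, in both duplicate plates and the primary screen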); conditions: HEK293 mu-opioid receptor cells, Fluo-4 calcium flux, at 10 µM, compound added before EC20 DAMGO stimulus; hits give high values

CCOC(=O)COc1cc(-n2c(=S)[nH]c3ccccc3c2=O)c(Cl)cc1Cl
inactive: outcome [1] | outcome [2] | outcome [5] | outcome [6] | outcome [7] | outcome [8] | outcome [9] | outcome [10] | outcome [11] | outcome [12] | outcome [13] | outcome [14] | outcome [15] | outcome [16] | outcome [17]
active: potentiation [3] 8% | potentiation [4] 21%

Cc1ccc(CS(=O)(=O)CCC(=O)NCCC2=CCCCC2)cc1
inactive: outcome [1] | outcome [2] | outcome [4] | outcome [5] | outcome [6] | outcome [7] | outcome [8] | outcome [9] | outcome [10] | outcome [11] | outcome [12] | outcome [13] | outcome [14] | outcome [16] | outcome [17]
active: potentiation [3] 14% | potentiation [15] 18.2%

C=C(C)COc1ccc(-c2nc(N)ncc2-c2ccccc2OC)c(O)c1
inactive: outcome [1] | outcome [2] | outcome [3] | outcome [4] | outcome [5] | outcome [6] | outcome [7] | outcome [8] | outcome [9] | outcome [10] | outcome [11] | outcome [12] | outcome [13] | outcome [14] | outcome [16] | outcome [17]
active: potentiation [15] 8.86%

O=C(NCc1ccccc1)c1ccc(S(=O)(=O)Nc2cccc(C(F)(F)F)c2)cc1
inactive: outcome [1] | outcome [2] | outcome [3] | outcome [5] | outcome [6] | outcome [7] | outcome [8] | outcome [9] | outcome [10] | outcome [11] | outcome [12] | outcome [13] | outcome [14] | outcome [16] | outcome [17]
active: potentiation [4] 46% | potentiation [15] 44.3%

O=C(C1=C[C@H](c2ccc(C(F)(F)F)cc2)C[C@H](OCCCCO)O1)N1CCN(Cc2ccccc2)CC1
active: activation [11] 35%
inactive: outcome [1] | outcome [2] | outcome [3] | outcome [4] | outcome [5] | outcome [6] | outcome [7] | outcome [8] | outcome [9] | outcome [10] | outcome [12] | outcome [13] | outcome [14] | outcome [15] | outcome [16] | outcome [17]

c1ccc(Cc2nc3ccccc3n2Cc2ccccc2)cc1
inactive: outcome [1] | outcome [2] | outcome [3] | outcome [4] | outcome [5] | outcome [6] | outcome [7] | outcome [8] | outcome [9] | outcome [10] | outcome [11] | outcome [12] | outcome [13] | outcome [14] | outcome [15] | outcome [16] | outcome [17]

C=CCn1c(SCCN2CCCCC2)nc2c1c(=O)[nH]c(=O)n2C
active: potentiation [3] 27% | potentiation [4] 16% | potentiation [15] 20%
inactive: outcome [1] | outcome [2] | outcome [5] | outcome [6] | outcome [7] | outcome [8] | outcome [9] | outcome [10] | outcome [11] | outcome [12] | outcome [13] | outcome [14] | outcome [16] | outcome [17]

CC(C)Cn1c(CN2CCN(C)C(CCO)C2)nc2ccccc21 (stereo unspecified)
inactive: outcome [1] | outcome [2] | outcome [3] | outcome [4] | outcome [5] | outcome [6] | outcome [7] | outcome [8] | outcome [9] | outcome [10] | outcome [11] | outcome [12] | outcome [13] | outcome [14] | outcome [15] | outcome [16] | outcome [17]
